Assay outcomes as filed in PubChem BioAssay.
NALP1 inh: inhibitors of NALP1 inflammasome in yeast | S. cerevisiae NALP1/ASC/caspase-1 growth, X-gal OD620, 72 h | inhibition, % at 10 µM | 280,000 tested, 0.61% active | AID 2071; in the data active = inhibition mostly above about 24%, no sharp cut-off; inactive = mostly below about 32%
V-ATPase pHluor: regulators of yeast V-ATPase proton transport; response, % at 10 µM; S. cerevisiae, pHLuorin cytosolic pH fluorescence; 350,000 tested, 0.37% active; in the data active = response mostly above about 7.3%, no sharp cut-off; inactive = mostly below about 5.4%; note: actives read high
NLRP3 yeast inh: inhibitors of NALP3 inflammasome in yeast; 330,000 tested, 0.39% active; Yeast reconstituted NLRP3/ASC/caspase-1, beta-gal luminescence, 24 h; AID 2825; inhibition, % at 10 µM;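 active = inhibition of 50% or more; inactive = inhibition below 50%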;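 note: plate controls were induced DMSO wells for no effect and uninduced yeast grown without galactose for full effect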
tim10-1 inh: inhibits growth of tim10-1 mutant yeast. S. cerevisiae tim10-1 ts strain growth, BacTiter-Glo, 24 h. inhibition, % at 20 µM. 330,000 tested, 2.2% active. AID 463190;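 active = inhibition of at least 40%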;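 note: mutant grown at 25 °C; 0% = DMSO wells with yeast and 100% = wells holding no yeast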
TIM10 inh: TIM10 yeast growth inhibition; S. cerevisiae TIM10 strain growth, BacTiter-Glo luminescence, 24 h; inhibition, % at 10 µM; 330,000 tested, 1.4% active; AID 463195;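 active = inhibition of 40% or more at the single tested concentration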;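 note: wild-type TIM10 isogenic control strain grown at permissive 25 °C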
tim23-1 inh: inhibits growth of tim23-1 mutant yeast. S. cerevisiae tim23-1 growth, BacTiter-Glo luminescence, 24 h. inhibition, % at 20 µM. 330,000 tested, 1.3% active. AID 463212;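 active = growth inhibition of the mutant yeast at or above 50%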;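 note: temperature-sensitive mutant grown at 25 °C; plate controls were DMSO-treated mutant yeast for no effect and medium wells lacking yeast for full effect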
tim10-1 confirm: confirmation of tim10-1 mutant yeast growth inhibitors; S. cerevisiae tim10-1 ts strain growth, BacTiter-Glo, 24 h; inhibition, % at 20 µM; shares compounds with tim10-1 inh; 7,400 tested, 56% active;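 active = inhibition of yeast growth at or above a set limit in either of two repeat tests at 20 µM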;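 note: tim10-1 mutant grown at permissive 25 °C to find synthetic lethal compounds; 0% = DMSO yeast wells and 100% = medium wells without yeast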
* marks the source's active call; other numbers are inactive results; / = no result shown. In the library only some 4.2% were active in any assay of this set; here they are far more common.

SMILES	NALP1 inh	V-ATPase pHluor	NLRP3 yeast inh	tim10-1 inh	TIM10 inh	tim23-1 inh	tim10-1 confirm
CCOC(=O)c1oc2ccccc2c1NC(=O)C1CCCCC1	0	1	1	28	-11	-12	/
COc1ccc(S(=O)(=O)N2CCN(CC(=O)NC3CCCC3)CC2)cc1	8	0	3	10	-12	14	/
Cc1ccc(CNC(=O)c2ccc(NC(=O)C3=CSCCO3)cc2)cc1	-6	1	21	14	8	5	/
Cc1cccc(Cn2cnc3ccccc32)c1	0	1	-2	18	12	4	/
COc1ccc(-n2c(SCC(=O)Nc3ccc4c(c3)OCO4)nc3ccccc3c2=O)cc1	22	0	-1	40*	14	32	20
N/C(=N\OC(=O)c1cc([N+](=O)[O-])ccc1Cl)c1ccccn1	-19	1	5	19	10	28	/
COc1ccc(N2C(S)=C(C#N)C(=O)NC2c2ccco2)cc1 (stereo unspecified)	38	-1	-7	7	1	2	/
O=C(Nc1ccc(Cl)cn1)c1ccc2ccccc2n1	0	-3	-8	8	17	15	/
CCCCN1C(=O)c2ccc(C(=O)Nc3ccccc3N3CCOCC3)cc2C1=O	-1	-1	9	43*	19	-12	-4
CCC(C(=O)Nc1nc(C)c(C(=O)OC)s1)c1ccccc1 (stereo unspecified)	-3	-2	14	43*	20	35	36*
CCOC(=O)c1c(C)oc2c1c(C=NCCO)c(O)c1ccccc12	5	4	/	/	/	/	/
CC(C(=O)NCC1CCCCC1)N1CCN(S(=O)(=O)/C=C/c2ccccc2)CC1 (stereo unspecified)	42	5	-15	41*	20	17	13
CCCCCOC(=O)Nc1nnc(CCCCC)s1	-6	-4	38	12	2	25	/
S=c1[nH]c2cc(-c3ccccc3)ccc2o1	-26	2	15	43*	31	48	28
Cc1cccc(NC(=S)NCCSc2ccc(Cl)cc2)c1	9	-1	16	45*	35	28	26
Cc1ccc(Cl)cc1NC(=O)c1ccccc1OCC(=O)Nc1ccc(Cl)cc1	22	1	-2	48*	30	10	25
CCC(C)Nc1ncnc2c1cnn2Cc1ccc(Cl)cc1 (stereo unspecified)	3	-2	15	43*	7	36	28
CC(=O)c1sc(N/N=C2\CC3CC2C(C)C3(C)C)nc1C (stereo unspecified)	-16	-4	15	45*	18	20	28
Cc1cccc(OCC(=O)O/N=C(\N)Cc2cccs2)c1	10	4	17	0	-7	15	/
CCC(=O)N1CCN(c2ccccc2NC(=S)NC(=O)c2cccc([N+](=O)[O-])c2)CC1	11	5	12	33	19	18	/
CC(=O)c1cccc(NC(=O)c2sc3nc4n(c(=O)c3c2C)CCCC4)c1	9	0	11	52*	19	18	28*
Clc1ccccc1-c1nnc2sc(-c3ccc(Br)o3)nn12	-2	0	8	40*	25	37	30*
COc1ccc(-c2cnn3c4c(c(C)nc23)CCN4C(C)C)cc1OC	31	-4	13	43*	15	-2	25
Cc1ccc(S(=O)(=O)NNC(=O)C2COc3ccccc3O2)cc1 (stereo unspecified)	7	-2	-6	6	10	7	/
Cc1ccc(NC(=O)CSC2=Nc3ccccc3C3CC=NN23)c(C)c1 (stereo unspecified)	47	4	4	44*	17	25	9
SMILES	NALP1 inh	V-ATPase pHluor	NLRP3 yeast inh	tim10-1 inh	TIM10 inh	tim23-1 inh	tim10-1 confirm
Cc1ccc(NC2=C(NCCO)C(=O)c3ccccc3C2=O)cc1	24	-5	8	43*	19	27	12
CCc1c2ccccc2nn1-c1ccccc1C(=O)C(C)=O	8	-2	8	9	20	23	/
CSc1ccc(C(=O)C2CCCN(C(=O)c3cc(C)n(C)n3)C2)cc1 (stereo unspecified)	25	0	10	8	0	6	/
COCCn1c(SCC(=O)Nc2nc(C)c(Cl)cc2Cl)nc2ccccc21	14	2	20	42*	10	7	13
CCc1ccc(NC(=O)C(CC)c2ccccc2)cc1 (stereo unspecified)	14	7	14	27	9	22	/
O=C(/C=C/c1cccc([N+](=O)[O-])c1)NCc1ccc2c(c1)OCO2	37	3	24	-5	-15	14	/
CCOC(=O)N1CCN(S(=O)(=O)c2ccc(C(=O)NNc3nc4cc(C)cc(C)c4s3)cc2)CC1	28	-4	8	42*	-14	11	8
COc1cccc(C(=O)Oc2ccccc2/C=C\C(=O)c2cc3ccccc3o2)c1	10	4	/	/	/	/	/
COc1cccc(NC(=O)CSc2c3c(nc4ccccc24)CCCC3)c1	25	-1	3	43*	31	34	26
COc1ccc(N2CCN(CC(O)COCc3ccccc3)CC2)cc1 (stereo unspecified)	22	8	10	6	1	8	/
CC[N+](CC)(CC#Cc1ccccc1)CC(=O)c1ccc(Cl)cc1	42	-1	-4	51*	-5	22	45*
COc1cccc(-n2cc(-c3ccc(F)cc3)[nH]c2=S)c1	-15	2	22	46*	26	48	14
COc1ccccc1NC(=O)C(C)OC(=O)/C=C/c1ccc2ccccc2n1 (stereo unspecified)	/	1	9	52*	14	46	30*
CC(C)c1ccc(/C=N/n2c(COc3ccccc3)n[nH]c2=S)cc1	3	-3	37	43*	18	32	21
COC(=O)N1C(=O)[C@@](c2ccccc2)(C2CCCC2)N1C(=O)OC	5	2	1	42*	37	31	32*
Cc1cc2c(cc1C)NC(c1nc3ccccc3[nH]1)C1=C(CC(C)(C)CC1=O)N2 (stereo unspecified)	-13	/	2	0	6	10	/
Cn1c(CCCOc2ccc(Cl)cc2Cl)nnc1SCC(=O)Nc1ccc(F)c(Cl)c1	10	0	8	-3	1	-17	/
COc1cc2ccccc2cc1C(=O)N(CCN(C)C)c1nc2ccc(C)cc2s1	26	-2	25	42*	32	20	14
Cc1nc(Nc2ccc(Cl)cc2Cl)sc1C(=O)Nc1ccccc1	22	2	39	47*	15	29	31*
CN(C)S(=O)(=O)c1cccc(-c2nn(-c3ccccc3)cc2/C=C2\SC(=S)NC2=O)c1	21	4	/	/	/	/	/
COc1cc2ccccc2cc1C(=O)N(CCN(C)C)c1nc2c(C)cccc2s1	22	3	13	56*	32	28	20
